Only some compounds are listed: those with a hit (about 2.3% of all), similar ones and a draw of the others.
M1 PAM: human CHRM1 positive allosteric modulation. P11229. CHO-K1 hM1, Fluo-8 calcium fluorescence, ACh EC20; 0% = ACh EC20, 100% = maximal ACh. activation, % at 3 µM. hit rate 0.088% among 360,000; in the data active means activation above about 19%, passing the limit was not always enough
Target sequence (P11229 whole entry, looked up): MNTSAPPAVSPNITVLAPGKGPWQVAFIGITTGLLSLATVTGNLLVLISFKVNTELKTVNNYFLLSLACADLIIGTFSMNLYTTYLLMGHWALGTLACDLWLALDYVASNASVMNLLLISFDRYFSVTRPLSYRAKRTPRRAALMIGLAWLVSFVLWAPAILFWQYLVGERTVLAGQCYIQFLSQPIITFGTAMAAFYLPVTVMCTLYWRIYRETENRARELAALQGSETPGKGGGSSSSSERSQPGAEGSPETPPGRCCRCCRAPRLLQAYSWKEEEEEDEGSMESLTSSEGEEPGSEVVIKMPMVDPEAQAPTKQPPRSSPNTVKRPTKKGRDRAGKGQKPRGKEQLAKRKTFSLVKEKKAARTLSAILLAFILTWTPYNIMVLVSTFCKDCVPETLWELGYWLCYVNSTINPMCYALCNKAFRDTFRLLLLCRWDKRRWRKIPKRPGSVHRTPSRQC
CHRM1 agonist: agonists of human M1 muscarinic receptor; hit rate 0.33% among 360,000; CHO-K1 hM1, Fluo-8 calcium fluorescence, agonist mode; 0% DMSO, 100% acetylcholine EC100; P11229; activation, % at 3 µM;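 active means activation above the run's mean compound activation plus 3 SD, cut at about 16% in these data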;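 further: peak over basal fluorescence ratio within a 140 s kinetic read after compound addition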
CHO-K1 Ca PAM: M1 PAM counterscreen hit in parental CHO-K1 cells | ATP EC20, Fluo-8 calcium fluorescence; 0% at ATP EC20, 100% at ATP max | activation, % at 3 µM | hit rate 0.02% among 360,000 | AID 602247;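 active means activation above the run cutoff, the mean activation of all test compounds plus 3 SD, cut at about 40% in these data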;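 further: peak over basal fluorescence ratio in a 140 s read after ATP addition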
CHRM1 antagonist: blocks human M1 muscarinic receptor. CHO-K1 hM1, Fluo-8 calcium fluorescence, ACh EC80 antagonist. AID 588852. hit rate 1.3% among 360,000. inhibition, % at 3 µM. P11229;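 active means percent inhibition above its own plate's cutoff, namely the mean of that plate's compound wells plus 3 SD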;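 further: peak over basal fluorescence ratio during 140 s after agonist addition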
CHO-K1 Ca antag: nonselective inhibitor or artifact in parental CHO-K1 cells | hit rate 0.6% among 360,000 | ATP-induced calcium, Fluo-8 fluorescence | inhibition, % at 3 µM | AID 602250;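 active means inhibition above a per-plate cutoff, the plate's mean sample inhibition plus 3 SD, cut at about 24% in these data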
CHO-K1 Ca ag: M1 agonist counterscreen hit in parental CHO-K1 cells | Fluo-8 calcium fluorescence; scaled to maximal ATP response, vehicle zero | activation, % at 3 µM | hit rate 0.48% among 360,000; in the data active means activation above about 15%;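 further: untransfected CHO-K1 host cells lacking M1 receptor as counterscreen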
Large screens that a line does not name were inactive.

CCCCn1c(CN2CCN(C)CC2)nc2ccccc21	CHRM1 antagonist 31
O=C(CCCc1nc2ccccc2s1)NCc1ccccc1	none
C[C@H](O)C#Cc1ccc2c(c1)O[C@@H](CN(C)Cc1ccc(-c3ccccc3)cc1)[C@H](C)CN([C@@H](C)CO)S2(=O)=O	none
CC1CCCC(NC(=O)COC(=O)/C=C/c2ccc(S(=O)(=O)N3CCOCC3)cc2)C1C (stereo unspecified)	CHO-K1 Ca ag 18.9
Clc1ccc2c(-c3ccccc3)nc(-c3cccs3)nc2c1	none (no result: M1 PAM, CHRM1 agonist, CHRM1 antagonist)
COc1cc(/C=C2\SC(=Nc3ccccc3)NC2=O)cc(Cl)c1O	CHRM1 agonist 79, CHRM1 antagonist 50, CHO-K1 Ca antag 32, CHO-K1 Ca ag 38
COc1ccccc1OCC(=O)Nc1ncc(C)s1	none
O=C(C1CCN(S(=O)(=O)c2cccc3nsnc23)CC1)N1CC=C(c2ccccc2)CC1	none
Cc1cccc(C(=O)NNC(=S)NC(=O)c2ccccc2)c1	CHRM1 agonist 97.0, CHO-K1 Ca antag 34.9, CHO-K1 Ca ag 100.5
COc1ccc(-n2nc(C(=O)NCC(=O)N3CCN(c4ccccc4)CC3)c3ccccc3c2=O)cc1OC	none
C[C@@H]1CCCCO[C@H](CN(C)S(=O)(=O)c2cn(C)cn2)[C@@H](C)CN([C@H](C)CO)C(=O)c2cc(NC(=O)c3ccncc3)ccc2O1	none
CCCCC1(Cc2ccc([N+](=O)[O-])cc2)C(=O)N(c2ccccc2)N(c2ccccc2)C1=O	CHRM1 antagonist 36
NC(=O)c1ccsc1NC(=O)COC(=O)/C=C/c1ccc([N+](=O)[O-])cc1	none
S=C(Nc1ccc(Br)cc1)Nc1ccc2c(c1)OCCO2	CHRM1 antagonist 31
COc1ccc(Cc2nnc(NC(=O)c3ccccc3F)s2)cc1OC	none
CCCC#Cc1cnc2c(c1)C(=O)N([C@H](C)CO)C[C@H](C)[C@@H](CN(C)C(=O)CCN1CCCCC1)O2	CHRM1 antagonist 45.4
CCOC(=O)N1CCN(C2OC(=O)c3ccccc32)CC1 (stereo unspecified)	CHRM1 agonist 25
Oc1ccccc1Oc1ncc(Br)c(N2CCOCC2)n1	CHRM1 antagonist 83.7
Cc1noc(C)c1CSCC(=O)N1CCN(c2ccc([N+](=O)[O-])cc2)CC1	CHRM1 antagonist 57.5
CCOC(=O)C1C(c2ccc(O)c(OC)c2)NC(=S)NC1(O)C(F)(F)F (stereo unspecified)	none
COc1ccc(CNS(=O)(=O)CCNC(=O)c2ccc3c(c2)OCO3)cc1	CHO-K1 Ca antag 24
CC(C)Cn1c(N)c(C(=O)COC(=O)/C=C/c2ccccc2)c(=O)n(C)c1=O	CHRM1 antagonist 30, CHO-K1 Ca antag 28
COCCNC(=O)c1cc(C(=O)CC(C)C)c[nH]1	none
COc1cc(OC)c(OC)cc1/C=C1\CC(C)C/C(=C\c2cc(OC)c(OC)cc2OC)C1=O (stereo unspecified)	none
CCOc1ccc(C(=O)Nc2cc(-c3nc4ccccc4[nH]3)ccc2Cl)cc1[N+](=O)[O-]	CHRM1 antagonist 37, CHO-K1 Ca antag 26
CCNC(=O)c1ccc(C23CC4CC(CC(C4)C2)C3)o1	CHO-K1 Ca ag 15
O=C(c1cc(COc2ccc(F)cc2Cl)on1)N1CCC(c2ccncc2)CC1	none
O=C(Nn1c(C2CCCCC2)nc2ccccc2c1=O)c1ccc([N+](=O)[O-])cc1	CHO-K1 Ca antag 24.4
O=c1c2cc(Br)ccc2nc(-c2cccc(C(F)(F)F)c2)n1O	CHRM1 agonist 25.1
Cc1ccc(C2CN(CCC(N)=O)C(=O)CO2)cc1 (stereo unspecified)	none
O=S(=O)(c1ccccc1)N1CCN(C(=S)Nc2ccccc2Cl)CC1	none
Cc1cc(=O)oc(C)c1C(=O)NC1CCCCCCC1	none
Cn1c(=O)c2c(nc(SCCN3CCCCC3)n2Cc2ccc(Cl)cc2)n(C)c1=O	CHRM1 antagonist 33
COc1ccc(S(=O)(=O)N(C)c2ccc(C(=O)N3CCC(C(N)=O)CC3)cc2)cc1	none
CCc1cccc(CC)c1N1C(=O)C2=C(SCCCS2)C1=O	CHRM1 agonist 20, CHO-K1 Ca ag 26
COC(=O)Cn1cc(/C=C(/C#N)C(=O)N2CCOCC2)c2ccccc21	none
CCN(CC(=O)Nc1cc(S(=O)(=O)N2CCCCC2)ccc1Cl)Cc1ccccc1	CHO-K1 Ca antag 36
Cc1cccc(C(C)C)c1NC(=O)CN1C(=O)NC2(CCc3ccccc32)C1=O (stereo unspecified)	none
CCCC[n+]1ccn(-c2nc3ccccc3nc2[N-]S(=O)(=O)c2ccccc2)c1	CHRM1 agonist 19
Cc1cccc(S(=O)(=O)C(C#N)c2nc3ccccc3nc2N2CCCC2)c1 (stereo unspecified)	CHO-K1 Ca antag 27
CCCCC1(C)NC(=O)N(CC(=O)N2CCc3ccccc32)C1=O (stereo unspecified)	none
CCN1C(=O)c2cccc3c(Cl)ccc(c23)C1=O	none
CC12CN3CC(C)(CN(C1)C3c1ccccc1)C2O (stereo unspecified)	none
CC(C)C[C@H]1CN(CCCC[C@H]2CNC(=O)C(=O)N2Cc2ccccc2)C(=O)C(=O)N1CCC1CCCCC1	none (no result: M1 PAM, CHRM1 agonist, CHRM1 antagonist)
Cc1ccc(S(=O)(=O)N2CCC(C(=O)O)CC2)cc1C(=O)O	none
COc1ccc(C2Nc3ccccc3C(=O)N2NS(=O)(=O)c2ccccc2)cc1 (stereo unspecified)	none
C=CCN1C(=O)/C(=C\c2ccc(Oc3nc(N4CCOCC4)nc(N4CCOCC4)n3)c(OC)c2)SC1=S	none
O=C1CCCN1CC(=O)N1CCCC(Nc2cccc(F)c2)C1 (stereo unspecified)	none
CN1CCC(=C2c3ccccc3Sc3ccccc32)CC1	CHRM1 antagonist 99.8
O=C(CCCNC(=O)c1ccc(Cl)cc1)Nc1ncccc1O	M1 PAM 26
O=C(c1ccc2c(c1)OCO2)C1CCCN(Cc2ccccc2OC(F)F)C1 (stereo unspecified)	CHRM1 antagonist 74.8
Cc1nnc(NC(=O)C2c3ccccc3Oc3ccccc32)s1	none
C=C1SC(Nc2c(C)cc(C)cc2C)=NC12CCCCC2	CHRM1 antagonist 68
COc1c(C)cc(C(=O)C2CCCN(Cc3ccc(Oc4ncccn4)cc3)C2)cc1C (stereo unspecified)	CHRM1 antagonist 35
OC(c1ccc(F)cc1)c1ncc(-c2ccc3ccccc3c2)[nH]1 (stereo unspecified)	none
Cc1ccc(Cl)cc1N1C(=O)CC(Sc2ccccc2N)C1=O (stereo unspecified)	none
Cc1cnc(NC(=O)COc2ccccc2)s1	CHO-K1 Ca antag 25
CCOC(=O)c1ccc(NC(=O)C(=O)NCCc2ccc(OC)cc2)cc1	none
NC1=NC2(CCN(Cc3ccccc3)CC2)n2c(nc3ccccc32)N1	CHO-K1 Ca antag 29
OCCCCNCc1ccc(OCc2ccccc2)cc1	none
FC(F)(F)c1cnc(NNC(=S)Nc2ccccc2Cl)c(Cl)c1	CHO-K1 Ca ag 16
CS(=O)(=O)N(CC(=O)Nc1c(F)cccc1F)c1ccc(C23CC4CC(CC(C4)C2)C3)cc1	CHRM1 agonist 21.0
Cc1noc(C)c1COc1ccc(C(=O)OCC(=O)Nc2ccc(C(=O)N(C)C)cc2)cc1	none
O=C(Nc1nnc(-c2cccs2)o1)c1cccc(C(F)(F)F)c1	CHRM1 agonist 40.7, CHO-K1 Ca ag 32.0
O=C(Nc1nnc(SCc2ccccn2)s1)C1CC(=O)N(c2ccc(F)cc2)C1 (stereo unspecified)	CHRM1 antagonist 25
